The values below come from PubChem BioAssay.

For some assays here: Entries with a potency or affinity are not part of this list. Activity calls are given as the source filed them. Unless noted, cut-off not given; nearly all actives show IC50 up to about 0.98 µM.

Chain of Calcium-dependent protein kinase 1 (Plasmodium falciparum (isolate 3D7)) (P62344 whole entry, looked up): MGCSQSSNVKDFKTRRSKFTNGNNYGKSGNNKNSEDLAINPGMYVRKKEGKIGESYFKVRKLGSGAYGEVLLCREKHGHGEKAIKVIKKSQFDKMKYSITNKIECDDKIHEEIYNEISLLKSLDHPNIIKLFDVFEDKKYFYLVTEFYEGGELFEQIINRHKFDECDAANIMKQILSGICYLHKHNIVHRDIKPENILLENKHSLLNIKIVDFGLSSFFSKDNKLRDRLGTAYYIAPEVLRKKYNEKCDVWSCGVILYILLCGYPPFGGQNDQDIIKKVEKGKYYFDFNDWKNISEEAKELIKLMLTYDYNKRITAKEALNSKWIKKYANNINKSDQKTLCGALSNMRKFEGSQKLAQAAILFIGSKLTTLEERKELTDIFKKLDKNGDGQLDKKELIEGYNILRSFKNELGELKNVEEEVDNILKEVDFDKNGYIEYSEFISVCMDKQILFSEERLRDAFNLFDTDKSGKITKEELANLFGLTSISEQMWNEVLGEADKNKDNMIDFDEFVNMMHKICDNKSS

Tested on in the first assay: not listed separately
In words: inhibition of 3D7 malaria parasite growth – strain 3D7 (AID 2306; call rule not given here;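 further: 0% = DMSO wells and 100% = chloroquine plus artemisinin control wells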). To be noted: P. falciparum 3D7 erythrocytic growth, LDH absorbance, 72 h; at 2 µM; active compounds read high.
For the compound `O=C(/C=C/c1ccc(Cl)c(Cl)c1)N1CCC(CCCN2CCC(c3c[nH]c4ccccc34)CC2)CC1`, the growth inhibition was 101% (active).
Still for that read-out and setting: with `CCCc1cc(OC)c(C[C@@H]2c3cc(O)c(Cl)cc3CCN2C)cc1OC` the figure was 98% (active); with `O=C(NCCCCN1CCC(c2cccc3ccccc23)CC1)c1ccc(NC(=O)c2ccc(Cl)cc2)cc1`, 99% (active).
In the case of `Cc1c(C(=O)N(C)C)sc2c1c(=O)n(Cc1ccccc1)c(=O)n2CC(=O)Nc1ccccc1F`, the growth inhibition is 97% (active).
As to `O=C(NCc1ccc(Cl)cc1)c1ccc(CN2CCCN(CC3CCCCC3)CC2)cc1`, the growth inhibition is 84% (active).
The same measure, in the same setting: with `O=C(Nc1cccc(-c2nc3ccccc3s2)c1)c1ccccc1[N+](=O)[O-]` the figure was 85% (active); with `CCCOC(=O)C1=C(C)NC2=C(C(=O)CC(c3ccc(OC)c(OC)c3)C2)C1c1cccc(O)c1` (stereo not given), 100% (active).
On the same count and under the same terms, the figure for `O=C(/C=C/c1ccc(Cl)c(Cl)c1)N1CCC(CN2CCC(c3c[nH]c4ccncc34)CC2)CC1` is 101% (active); for `Cc1ccc(O)cc1Nc1ccnc2ccc(-c3cccc(CNCCN(C)C)c3)cc12` it is 100% (active).
In the case of `CCOc1cc(C2C(C(=O)OC(C)C)=C(C)NC3=C2C(=O)CC(c2ccc(Cl)cc2)C3)ccc1OC(C)=O` (stereo not given), the growth inhibition is 90% (active).
On the same count and under the same terms, with `CN1CCC(C(=O)N(Cc2ccc(-c3ccc(CNCCc4ccc(S(C)(=O)=O)cc4)cn3)cc2)C2CCN(Cc3ccccc3)CC2)CC1` the figure was 102% (active); with `COc1cc2nc(N3CCC(CNC(=O)c4ccc(-c5ccc(C(=O)N(C)C)cc5OCCN(C)C)cc4)CC3)nc(N)c2cc1OC`, 95% (active); with `COc1ccc(CNc2ccnc3cc(OC)ccc23)cc1`, 100% (active).
Same read-out and setting: the figure for `Cc1cc(O)c(CN2CCN(Cc3cccs3)CC2)cc1C(C)C` is 98% (active); for `CN(C)CCCNCc1cn(S(=O)(=O)c2ccccc2Cl)c2ccccc12` it is 92% (active); for `Cc1cc(N)c2cc(NC(=O)c3ccc4ccccc4c3)ccc2n1` it is 101% (active).
Same read-out and setting: the figure for `COc1cccc(NC(=O)NC2CCN(c3ccnc(Nc4ccc(F)cc4)n3)C2)c1` (stereo not given) is 100% (active); for `COc1ccc(CNc2ncnc3c2[nH]c2ccc(F)cc23)cc1` it is 93% (active); for `FC(F)(F)c1cnc(Sc2nnc(-c3ccncc3)o2)c(Cl)c1` it is 96% (active).
For the compound `COc1cccc(-c2csc(C(=O)NCC3CCN(Cc4ccc(C(C)(C)C)cc4)C3)c2)c1` (stereo not given), the growth inhibition was 95% (active).
Still for that read-out and setting: the figure for `COc1cc(OC)nc(C(Sc2ccc(NC(=O)c3cccs3)cc2)c2ccccc2)n1` (stereo not given) is 97% (active); for `COCCn1ccc2c3c(N)nc(N)nc3ccc21` it is 93% (active); for `CCCNC(=O)C1Cc2cc(OC)c(OC)cc2C2(N1)C(=O)N(Cc1cccc(OC)c1)c1ccccc12` (stereo not given) it is 91% (active).
Consider `O=C(c1ccc(F)c(F)c1)N1CCOC(CCN2CCC(c3ccccc3)CC2)(c2ccc(Cl)c(Cl)c2)C1` (stereo not given), for which the growth inhibition is 89% (active).
In the case of `COc1ccc(-c2nc(NC(=O)CS(=O)(=O)c3ccc(C)cc3)sc2C)cc1`, the growth inhibition is 101% (active).
Same read-out and setting: with `COc1ccc(-c2ccccc2OCCCNc2nc(NCCc3ccc(O)cc3)nc(N3CCNCC3)n2)cc1` the figure was 99% (active); with `CC(O)C1CCCCN1C(=O)c1ccc(-c2cccc(-c3nc4ccc(F)cc4[nH]3)c2)cc1` (stereo not given), 100% (active).
`CCN(CC)CCCC(C)Nc1c(-c2ccc(Br)cc2)cnc2ccccc12` (stereo not given): the growth inhibition was 100% (active).
Turning to `NCc1cccc(-c2cccc(CNC3CCN(Cc4ccccc4)CC3)c2)c1`, the growth inhibition is 100% (active).
On to `NS(=O)(=O)c1ccc(CNc2ccc3ncc(-c4ccc(Cl)cc4)n3n2)cc1`, for which the growth inhibition was 96% (active).
On the same count and under the same terms, the figure for `CCN(CC)CCCN(CCCN(CC)CC)c1cc(C)nc(Nc2ccc(Cl)cc2)n1` is 101% (active); for `COc1cc2nc(N3CCC(CNCc4ccc(-c5ccc(C(F)(F)F)cc5)cc4)CC3)nc(N)c2cc1OC` it is 99% (active).
The same measure, in the same setting: the figure for `CCCCCn1c(Sc2ccc(C#N)c([N+](=O)[O-])c2)nnc1-c1cc(OC)cc(OC)c1` is 93% (active); for `Cc1cccc2[nH]c(-c3cccc(-c4ccc(NC(=O)C(C)(C)c5ccccn5)cc4)c3)nc12` it is 97% (active).
For the compound `O=C(Cc1ccsc1)NCC(c1ccccc1Cl)c1c[nH]c2ccccc12` (stereo not given), the growth inhibition is 86% (active).
Consider `O=C(c1cc(C(=O)Nc2ccccc2)c(=O)n(-c2ccccc2)c1)c1cc(Cl)ccc1O`, for which the growth inhibition is 100% (active).
As to `Cc1ccc2nc(-c3ccccc3)cc(NN=Cc3cccnc3)c2c1`, the growth inhibition was 99% (active).
On to `Cc1[nH]c(C)c(-c2ccc(OCc3cccc(C(F)(F)F)c3)nc2)c(=O)c1Br`, for which the growth inhibition is 99% (active).
On the same count and under the same terms, with `COc1cc2nc(C)nc(Nc3ccc4c(ccn4Cc4ccccc4)c3)c2cc1OC` the figure was 101% (active); with `O=C(c1ccc(F)cc1)N1CCOC(CCN2CCC(c3ccccc3)CC2)(c2ccc(Cl)c(Cl)c2)C1` (stereo not given), 88% (active).

Another assay has as its target Calcium-dependent protein kinase 1 (Plasmodium falciparum (isolate 3D7)) (UniProt P62344). In words: PfCDPK1 kinase inhibitors, biochemical, TCAMS library (AID 1159585).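 Further: inhibitors leave more ATP so luminescence rises with inhibition.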 To be noted: recombinant PfCDPK1, Kinase-Glo ATP depletion luminescence. A general note: In Kinase-Glo more light means more ATP remaining.
As to `O=C(/C=C/c1ccc(Cl)c(Cl)c1)N1CCC(CCCN2CCC(c3c[nH]c4ccccc34)CC2)CC1`, the result was inactive.
The same measure, in the same setting: with `CCCc1cc(OC)c(C[C@@H]2c3cc(O)c(Cl)cc3CCN2C)cc1OC` the entry was “inactive”; with `O=C(NCCCCN1CCC(c2cccc3ccccc23)CC1)c1ccc(NC(=O)c2ccc(Cl)cc2)cc1`, “inactive”.
In the case of `Cc1c(C(=O)N(C)C)sc2c1c(=O)n(Cc1ccccc1)c(=O)n2CC(=O)Nc1ccccc1F`, the result was inactive.
For `O=C(NCc1ccc(Cl)cc1)c1ccc(CN2CCCN(CC3CCCCC3)CC2)cc1`, the outcome was inactive.
Same read-out and setting: with `O=C(Nc1cccc(-c2nc3ccccc3s2)c1)c1ccccc1[N+](=O)[O-]` the entry was “inactive”.
Turning to `CCCOC(=O)C1=C(C)NC2=C(C(=O)CC(c3ccc(OC)c(OC)c3)C2)C1c1cccc(O)c1` (stereo not given), the outcome was inactive.
In the case of `O=C(/C=C/c1ccc(Cl)c(Cl)c1)N1CCC(CN2CCC(c3c[nH]c4ccncc34)CC2)CC1`, the result was inactive.
Same read-out and setting: the entry for `Cc1ccc(O)cc1Nc1ccnc2ccc(-c3cccc(CNCCN(C)C)c3)cc12` is “inactive”.
`CCOc1cc(C2C(C(=O)OC(C)C)=C(C)NC3=C2C(=O)CC(c2ccc(Cl)cc2)C3)ccc1OC(C)=O` (stereo not given): the outcome was inactive.
Regarding `CN1CCC(C(=O)N(Cc2ccc(-c3ccc(CNCCc4ccc(S(C)(=O)=O)cc4)cn3)cc2)C2CCN(Cc3ccccc3)CC2)CC1`, the result was inactive.
Same read-out and setting: the entry for `COc1cc2nc(N3CCC(CNC(=O)c4ccc(-c5ccc(C(=O)N(C)C)cc5OCCN(C)C)cc4)CC3)nc(N)c2cc1OC` is “inactive”; for `COc1ccc(CNc2ccnc3cc(OC)ccc23)cc1` it is “inactive”.
On the same count and under the same terms, with `Cc1cc(O)c(CN2CCN(Cc3cccs3)CC2)cc1C(C)C` the entry was “inactive”; with `CN(C)CCCNCc1cn(S(=O)(=O)c2ccccc2Cl)c2ccccc12`, “inactive”.
Same read-out and setting: the entry for `Cc1cc(N)c2cc(NC(=O)c3ccc4ccccc4c3)ccc2n1` is “inactive”; for `COc1cccc(NC(=O)NC2CCN(c3ccnc(Nc4ccc(F)cc4)n3)C2)c1` (stereo not given) it is “inactive”.
As to `COc1ccc(CNc2ncnc3c2[nH]c2ccc(F)cc23)cc1`, the outcome was inactive.
For the compound `FC(F)(F)c1cnc(Sc2nnc(-c3ccncc3)o2)c(Cl)c1`, the result was inactive.
In the case of `COc1cccc(-c2csc(C(=O)NCC3CCN(Cc4ccc(C(C)(C)C)cc4)C3)c2)c1` (stereo not given), the outcome was inactive.
`COc1cc(OC)nc(C(Sc2ccc(NC(=O)c3cccs3)cc2)c2ccccc2)n1` (stereo not given): the outcome was inactive.
The same measure, in the same setting: with `COCCn1ccc2c3c(N)nc(N)nc3ccc21` the entry was “inactive”; with `CCCNC(=O)C1Cc2cc(OC)c(OC)cc2C2(N1)C(=O)N(Cc1cccc(OC)c1)c1ccccc12` (stereo not given), “inactive”.
The same measure, in the same setting: with `O=C(c1ccc(F)c(F)c1)N1CCOC(CCN2CCC(c3ccccc3)CC2)(c2ccc(Cl)c(Cl)c2)C1` (stereo not given) the entry was “inactive”; with `COc1ccc(-c2nc(NC(=O)CS(=O)(=O)c3ccc(C)cc3)sc2C)cc1`, “inactive”; with `COc1ccc(-c2ccccc2OCCCNc2nc(NCCc3ccc(O)cc3)nc(N3CCNCC3)n2)cc1`, “inactive”.
The same measure, in the same setting: the entry for `CC(O)C1CCCCN1C(=O)c1ccc(-c2cccc(-c3nc4ccc(F)cc4[nH]3)c2)cc1` (stereo not given) is “inactive”; for `CCN(CC)CCCC(C)Nc1c(-c2ccc(Br)cc2)cnc2ccccc12` (stereo not given) it is “inactive”; for `NCc1cccc(-c2cccc(CNC3CCN(Cc4ccccc4)CC3)c2)c1` it is “inactive”.
Regarding `NS(=O)(=O)c1ccc(CNc2ccc3ncc(-c4ccc(Cl)cc4)n3n2)cc1`, the outcome was inactive.
On the same count and under the same terms, the entry for `CCN(CC)CCCN(CCCN(CC)CC)c1cc(C)nc(Nc2ccc(Cl)cc2)n1` is “inactive”; for `COc1cc2nc(N3CCC(CNCc4ccc(-c5ccc(C(F)(F)F)cc5)cc4)CC3)nc(N)c2cc1OC` it is “inactive”; for `CCCCCn1c(Sc2ccc(C#N)c([N+](=O)[O-])c2)nnc1-c1cc(OC)cc(OC)c1` it is “inactive”.
On to `Cc1cccc2[nH]c(-c3cccc(-c4ccc(NC(=O)C(C)(C)c5ccccn5)cc4)c3)nc12`, for which the outcome was inactive.
Still for that read-out and setting: with `O=C(Cc1ccsc1)NCC(c1ccccc1Cl)c1c[nH]c2ccccc12` (stereo not given) the entry was “inactive”; with `O=C(c1cc(C(=O)Nc2ccccc2)c(=O)n(-c2ccccc2)c1)c1cc(Cl)ccc1O`, “inactive”; with `Cc1ccc2nc(-c3ccccc3)cc(NN=Cc3cccnc3)c2c1`, “inactive”.
For `Cc1[nH]c(C)c(-c2ccc(OCc3cccc(C(F)(F)F)c3)nc2)c(=O)c1Br`, the result was inactive.
On the same count and under the same terms, the entry for `COc1cc2nc(C)nc(Nc3ccc4c(ccn4Cc4ccccc4)c3)c2cc1OC` is “inactive”; for `O=C(c1ccc(F)cc1)N1CCOC(CCN2CCC(c3ccccc3)CC2)(c2ccc(Cl)c(Cl)c2)C1` (stereo not given) it is “inactive”.
